# In PubChem BioAssay:
# Several values for one entry are separate records, joined by “and”; a condition that tells them apart may be missing. Equal values may be shown once. Activity calls are given as the source filed them.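 How the source made its calls, unless noted: active means normalized viability below 100% at a tested concentration; inactive means the rest.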
# What was measured:
# [1] = target: 6-phosphogluconate dehydrogenase, decarboxylating (Homo sapiens) (UniProt P52209); test: 6PGD enzyme inhibitors, primary screen, biochemical, human, recombinant enzyme, NADPH absorbance (AID 1159550;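 active means at least 20% inhibition of 6-phosphogluconate dehydrogenase activity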); settings: recombinant 6PGD, NADPH absorbance 341 nm; at 10 µM; stronger effect = higher value
# [2] = differential killing of epithelial or mesenchymal cells, primary screen, imaging, PC-3E GFP, TEM4-18 mCherry, co-culture (AID 1345086;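 active means compounds killing one labelled cell type while sparing the other, by normalised counts and ratio limits, not self-fluorescent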;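 on all read-outs here: cells exposed to compound for 72 h before imaging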;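 on red/green cell ratio (normalised): normalised mesenchymal count divided by normalised epithelial count so high means epithelial killing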); settings: imaging cell counts, at 1 µM; for red/green cell ratio (normalised): actives lie on both sides, counts scaled to control wells, 1 = unselective
# [3] = survival rescue of mitochondrial mutant cells in low glucose, primary screen, MELAS cybrids, Rieske KO mouse fibroblasts, CellTiter-Glo (AID 1508586;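 active means mean z-score across replicates of 1.96 or higher in either the MELAS or the Rieske mutant cell line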;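 further: z relative to plate mean and SD of compound and empty wells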)
# [4] = ovarian cancer cell viability with rucaparib, profiling panel, oncology-focused library, rucaparib conditional (AID 1508598); settings: patient-derived ovarian cancer cells, CellTiter-Glo viability, 144 h, stronger effect = lower value
# [5] = target: NAD(+) hydrolase SARM1 (Homo sapiens) (UniProt Q6SZW1); test: SARM1 TIR NADase inhibitors, cell lysate, NAD-Glo luminescence (AID 1508614;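 active means compound whose remaining NAD level is above about 45 nM, limit read from the data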); settings: SAM-TIR HEK293T lysate NADase, at 1 µM, stronger effect = higher value
# [6] = target: Mitogen-activated protein kinase 7 (Homo sapiens) (UniProt Q13164); test: ERK5 transactivation activators in reporter cells, primary screen, cell-based, HTS (AID 1508626;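 active means luciferase signal above three times the same-plate solvent-only control wells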;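 further: luciferase driven by Gal4-ERK5 fusion binding five Gal4 sites before minimal TATA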); settings: HeLa Gal4-ERK5 transactivation, 18 h, at 5 µM, stronger effect = higher value
# [7] = viability rescue of complex I mutant cybrids, primary screen, cell-based, galactose medium, ATP luminescence (AID 1645843;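 active means z-score of at least 1.8 in each of two replicates, scored against plate mean and spread of sample wells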;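 further: positive z means more ATP and so rescue of galactose-driven cybrid death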); settings: complex I mutant cybrid cells, 72 h, stronger effect = higher value
# [8] = liver-stage malaria parasite growth inhibition, primary screen, cell-based, HepG2, luciferase luminescence, HepG2 viability (AID 624349; in the data active means parasite load remaining mostly below about 12%, no sharp cut-off; inactive means mostly above about 10%;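 further: 100% = mean of DMSO negative control wells on the same plate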); settings: P. berghei liver stage in HepG2, luciferase luminescence, concentration not given here; parasite load remaining: stronger effect = lower value; viability: measured here: HepG2 viability without parasites
# [9] = sensitizers of A549 cells to miR-34 induction, primary screen, imaging, A549 dox-inducible miR-34, nuclei and caspase counts (AID 1347080;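 active means compounds whose cell count with miR-34 switched on is under 0.7 times the count with it off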); settings: A549 miR-34 inducible, Hoechst nuclei count, 48 h
# [10] = measured here: epithelial PC-3E GFP cell survival
# [11] = measured here: mesenchymal TEM4-18 mCherry cell survival
# [12] = MELAS cybrid survival, CellTiter-Glo 48 h, stronger effect = higher value
# [13] = Rieske KO mouse fibroblast survival, CellTiter-Glo 72 h
# [14] = at 0.000305 µM, OCI-C5x cells, with rucaparib 10 µM, 100% = cells with rucaparib alone
# [15] = at 0.000305 µM, OCI-C5x cells, without rucaparib
# [16] = at 0.000305 µM, OCI-P5x cells, with rucaparib 20 µM, 100% = cells with rucaparib alone
# [17] = at 0.000305 µM, OCI-P5x cells, without rucaparib
# [18] = at 0.00122 µM, OCI-C5x cells, with rucaparib 10 µM, 100% = cells with rucaparib alone
# [19] = at 0.00122 µM, OCI-C5x cells, without rucaparib
# [20] = at 0.00122 µM, OCI-P5x cells, with rucaparib 20 µM, 100% = cells with rucaparib alone
# [21] = at 0.00122 µM, OCI-P5x cells, without rucaparib
# [22] = at 0.00488 µM, OCI-C5x cells, with rucaparib 10 µM, 100% = cells with rucaparib alone
# [23] = at 0.00488 µM, OCI-C5x cells, without rucaparib
# [24] = at 0.00488 µM, OCI-P5x cells, with rucaparib 20 µM, 100% = cells with rucaparib alone
# [25] = at 0.00488 µM, OCI-P5x cells, without rucaparib
# [26] = at 0.0195 µM, OCI-C5x cells, with rucaparib 10 µM, 100% = cells with rucaparib alone
# [27] = at 0.0195 µM, OCI-C5x cells, without rucaparib
# [28] = at 0.0195 µM, OCI-P5x cells, with rucaparib 20 µM, 100% = cells with rucaparib alone
# [29] = at 0.0195 µM, OCI-P5x cells, without rucaparib
# [30] = at 0.0781 µM, OCI-C5x cells, with rucaparib 10 µM, 100% = cells with rucaparib alone
# [31] = at 0.0781 µM, OCI-C5x cells, without rucaparib
# [32] = at 0.0781 µM, OCI-P5x cells, with rucaparib 20 µM, 100% = cells with rucaparib alone
# [33] = at 0.0781 µM, OCI-P5x cells, without rucaparib
# [34] = at 0.313 µM, OCI-C5x cells, with rucaparib 10 µM, 100% = cells with rucaparib alone
# [35] = at 0.313 µM, OCI-C5x cells, without rucaparib
# [36] = at 0.313 µM, OCI-P5x cells, with rucaparib 20 µM, 100% = cells with rucaparib alone
# [37] = at 0.313 µM, OCI-P5x cells, without rucaparib
# [38] = at 1.25 µM, OCI-C5x cells, with rucaparib 10 µM, 100% = cells with rucaparib alone
# [39] = at 1.25 µM, OCI-C5x cells, without rucaparib
# [40] = at 1.25 µM, OCI-P5x cells, with rucaparib 20 µM, 100% = cells with rucaparib alone
# [41] = at 1.25 µM, OCI-P5x cells, without rucaparib
# [42] = at 5 µM, OCI-C5x cells, with rucaparib 10 µM, 100% = cells with rucaparib alone
# [43] = at 5 µM, OCI-C5x cells, without rucaparib
# [44] = at 5 µM, OCI-P5x cells, with rucaparib 20 µM, 100% = cells with rucaparib alone
# [45] = at 5 µM, OCI-P5x cells, without rucaparib
# Chain of 6-phosphogluconate dehydrogenase, decarboxylating (Homo sapiens) (P52209 whole entry, looked up): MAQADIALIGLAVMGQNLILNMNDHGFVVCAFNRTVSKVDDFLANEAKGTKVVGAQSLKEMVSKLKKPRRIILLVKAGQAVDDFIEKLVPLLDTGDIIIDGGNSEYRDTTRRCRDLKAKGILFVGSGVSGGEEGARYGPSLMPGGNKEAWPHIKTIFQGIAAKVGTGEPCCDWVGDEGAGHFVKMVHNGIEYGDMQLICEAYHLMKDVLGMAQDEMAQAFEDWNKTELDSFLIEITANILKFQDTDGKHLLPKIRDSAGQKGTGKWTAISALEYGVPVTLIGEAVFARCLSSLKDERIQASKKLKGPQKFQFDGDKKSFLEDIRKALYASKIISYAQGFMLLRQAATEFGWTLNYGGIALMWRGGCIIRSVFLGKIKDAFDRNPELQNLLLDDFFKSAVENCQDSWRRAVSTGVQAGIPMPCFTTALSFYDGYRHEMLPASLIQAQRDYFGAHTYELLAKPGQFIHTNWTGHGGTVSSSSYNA
# Chain of NAD(+) hydrolase SARM1 (Homo sapiens) (Q6SZW1 whole entry, looked up, the tested form may be a part): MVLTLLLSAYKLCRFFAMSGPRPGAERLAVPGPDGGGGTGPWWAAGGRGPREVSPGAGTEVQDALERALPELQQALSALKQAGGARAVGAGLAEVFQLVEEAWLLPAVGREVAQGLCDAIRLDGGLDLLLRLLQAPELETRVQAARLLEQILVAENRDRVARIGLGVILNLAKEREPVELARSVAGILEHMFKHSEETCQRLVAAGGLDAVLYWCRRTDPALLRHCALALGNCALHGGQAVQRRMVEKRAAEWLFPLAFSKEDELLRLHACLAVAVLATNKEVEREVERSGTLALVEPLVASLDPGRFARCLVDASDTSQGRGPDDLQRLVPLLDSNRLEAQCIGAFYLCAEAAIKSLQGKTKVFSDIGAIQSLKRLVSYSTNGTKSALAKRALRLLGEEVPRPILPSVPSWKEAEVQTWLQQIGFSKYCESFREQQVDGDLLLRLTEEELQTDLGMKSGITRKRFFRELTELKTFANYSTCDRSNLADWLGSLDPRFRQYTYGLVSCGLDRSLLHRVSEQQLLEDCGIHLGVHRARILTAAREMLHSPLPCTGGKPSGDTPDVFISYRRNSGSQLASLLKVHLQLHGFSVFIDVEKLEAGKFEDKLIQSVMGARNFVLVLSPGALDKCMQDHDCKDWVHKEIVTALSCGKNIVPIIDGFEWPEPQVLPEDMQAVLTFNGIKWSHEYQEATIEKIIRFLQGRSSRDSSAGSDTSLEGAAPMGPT
# Chain of Mitogen-activated protein kinase 7 (Homo sapiens) (Q13164 whole entry, looked up, the tested form may be a part): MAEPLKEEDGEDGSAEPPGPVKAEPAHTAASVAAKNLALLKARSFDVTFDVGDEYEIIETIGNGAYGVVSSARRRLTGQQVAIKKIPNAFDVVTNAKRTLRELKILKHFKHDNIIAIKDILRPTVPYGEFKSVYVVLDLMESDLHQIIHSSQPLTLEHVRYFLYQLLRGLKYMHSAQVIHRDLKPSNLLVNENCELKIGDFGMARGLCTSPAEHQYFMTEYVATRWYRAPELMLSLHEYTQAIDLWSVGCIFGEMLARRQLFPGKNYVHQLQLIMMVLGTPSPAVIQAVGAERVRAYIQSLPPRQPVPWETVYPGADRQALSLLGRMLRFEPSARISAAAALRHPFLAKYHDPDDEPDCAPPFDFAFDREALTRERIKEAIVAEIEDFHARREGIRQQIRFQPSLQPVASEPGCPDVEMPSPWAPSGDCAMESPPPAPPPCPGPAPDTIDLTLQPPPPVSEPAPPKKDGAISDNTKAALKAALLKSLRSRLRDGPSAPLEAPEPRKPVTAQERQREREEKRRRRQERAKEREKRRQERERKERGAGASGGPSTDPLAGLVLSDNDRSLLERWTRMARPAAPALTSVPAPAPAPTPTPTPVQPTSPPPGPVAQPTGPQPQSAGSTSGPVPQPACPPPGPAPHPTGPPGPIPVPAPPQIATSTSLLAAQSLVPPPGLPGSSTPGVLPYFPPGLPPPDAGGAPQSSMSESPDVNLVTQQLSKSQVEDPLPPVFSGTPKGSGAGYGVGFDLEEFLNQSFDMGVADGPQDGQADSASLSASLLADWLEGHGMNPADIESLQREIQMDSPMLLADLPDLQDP
smiles,measurement,setting,value
COc1c(C)c2c(c(O)c1C/C=C(\C)CCC(=O)O)C(=O)OC2,inhibition,[1],-6.15% (inactive)
same,red/green cell ratio (normalised),[2],0.6 (active)
same,normalised cell number,[2]; [10],0.58
same,normalised cell number,[2]; [11],0.35
same,z-score,[3]; [12],-0.0503
same,z-score,[3]; [13],2.98
same,viability,[4]; [14],117% (inactive)
same,viability,[4]; [15],124% (inactive)
same,viability,[4]; [16],87.8% (active)
same,viability,[4]; [17],96% (active)
same,viability,[4]; [18],121% (inactive)
same,viability,[4]; [19],126% (inactive)
same,viability,[4]; [20],90.6% (active)
same,viability,[4]; [21],103% (inactive)
same,viability,[4]; [22],129% (inactive)
same,viability,[4]; [23],128% (inactive)
same,viability,[4]; [24],96.9% (active)
same,viability,[4]; [25],109% (inactive)
same,viability,[4]; [26],121% (inactive)
same,viability,[4]; [27],129% (inactive)
same,viability,[4]; [28],95.2% (active)
same,viability,[4]; [29],112% (inactive)
same,viability,[4]; [30],166% (inactive)
same,viability,[4]; [31],162% (inactive)
same,viability,[4]; [32],97.4% (active)
same,viability,[4]; [33],97% (active)
same,viability,[4]; [34],180% (inactive)
same,viability,[4]; [35],189% (inactive)
same,viability,[4]; [36],85.4% (active)
same,viability,[4]; [37],62.1% (active)
same,viability,[4]; [38],128% (inactive)
same,viability,[4]; [39],117% (inactive)
same,viability,[4]; [40],70% (active)
same,viability,[4]; [41],40.7% (active)
same,viability,[4]; [42],73.1% (active)
same,viability,[4]; [43],56.4% (active)
same,viability,[4]; [44],46.2% (active)
same,viability,[4]; [45],30.7% (active)
same,remaining NAD,[5],10 nM (inactive)
same,luciferase signal,[6],48 AU (inactive)
same,z-score,[7],1.33 (inactive) and 1.68 (inactive)
C=CCCCCCCCCCCCC(O)CC(O)CO (configuration not stated) (tested in a mixture with another compound),inhibition,[1],-8.17% (inactive)
same,red/green cell ratio (normalised),[2],0.87 (inactive)
same,normalised cell number,[2]; [10],1.32
same,normalised cell number,[2]; [11],1.14
CC(=O)c1ccc[nH]1,inhibition,[1],13.8% (inactive)
same,red/green cell ratio (normalised),[2],0.97 (inactive)
same,normalised cell number,[2]; [10],1.06
same,normalised cell number,[2]; [11],1.03
CC/C(=C(\c1ccccc1)c1ccc(OCCN(C)C)cc1)c1ccccc1,inhibition,[1],1.2% (inactive)
same,red/green cell ratio (normalised),[2],1.09 (inactive)
same,normalised cell number,[2]; [10],0.93
same,normalised cell number,[2]; [11],1.01
same,z-score,[3]; [12],-0.656 (inactive) and -1.22 (inactive)
same,z-score,[3]; [13],0.287 and -0.548
same,viability,[4]; [14],93.5% (active)
same,viability,[4]; [15],95.2% (active)
same,viability,[4]; [16],89.3% (active)
same,viability,[4]; [17],83.7% (active)
same,viability,[4]; [18],109% (inactive)
same,viability,[4]; [19],97.1% (active)
same,viability,[4]; [20],92.3% (active)
same,viability,[4]; [21],91.4% (active)
same,viability,[4]; [22],103% (inactive)
same,viability,[4]; [23],93.8% (active)
same,viability,[4]; [24],101% (inactive)
same,viability,[4]; [25],97.9% (active)
same,viability,[4]; [26],107% (inactive)
same,viability,[4]; [27],97.1% (active)
same,viability,[4]; [28],89.8% (active)
same,viability,[4]; [29],99.8% (active)
same,viability,[4]; [30],99.2% (active)
same,viability,[4]; [31],92.3% (active)
same,viability,[4]; [32],97% (active)
same,viability,[4]; [33],99.7% (active)
same,viability,[4]; [34],110% (inactive)
same,viability,[4]; [35],95.3% (active)
same,viability,[4]; [36],97.5% (active)
same,viability,[4]; [37],102% (inactive)
same,viability,[4]; [38],98.2% (active)
same,viability,[4]; [39],100% (inactive)
same,viability,[4]; [40],100% (inactive)
same,viability,[4]; [41],106% (inactive)
same,viability,[4]; [42],95.5% (active)
same,viability,[4]; [43],100% (active)
same,viability,[4]; [44],97.5% (active)
same,viability,[4]; [45],101% (inactive)
same,remaining NAD,[5],10 nM (inactive)
same,luciferase signal,[6],84 AU (inactive)
CC(C)=CCCC1(C)C=Cc2c(O)c3c(c(CC=C(C)C)c2O1)OC12C(=CCCC1C(C)(C)O[C@@]2(C/C=C(\C)C(=O)O)C(=O)O)C3=O (some centres not stated),inhibition,[1],0.371% (inactive)
same,red/green cell ratio (normalised),[2],0.93 (inactive)
same,normalised cell number,[2]; [10],1.16
same,normalised cell number,[2]; [11],1.08
COc1cc(OC)c(-c2c(OC)cc(OC)cc2OC)c(OC)c1,inhibition,[1],11.7% (inactive)
same,red/green cell ratio (normalised),[2],1.06 (inactive)
same,normalised cell number,[2]; [10],0.99
same,normalised cell number,[2]; [11],1.04
COc1cc(-c2coc3cc(OCc4ccccc4)c(OC)c(O)c3c2=O)cc(O)c1OC,inhibition,[1],9.07% (inactive)
same,red/green cell ratio (normalised),[2],0.97 (inactive)
same,normalised cell number,[2]; [10],1.1
same,normalised cell number,[2]; [11],1.07
CN1C[C@H](C(=O)N[C@]2(C)O[C@@]3(O)[C@@H]4CCCN4C(=O)[C@H](Cc4ccccc4)N3C2=O)C[C@@H]2c3cccc4[nH]cc(c34)C[C@H]21,parasite load remaining,[8],81.1% (inactive) and 61.1% (inactive) and 32.5% (inactive)
same,viability,[8],69.3% and 88.9% and 89.9%
same,inhibition,[1],6.21% (inactive)
same,red/green cell ratio (normalised),[2],1.38 (inactive)
same,normalised cell number,[2]; [10],1.07
same,normalised cell number,[2]; [11],1.48
same,fold change,"[9]; stronger effect = lower value, cell number ratio, induced over uninduced",1.02 (inactive) and 0.955 (inactive) and 0.914 (inactive)
same,fold change,[9]; measured here: relative caspase fold change +Dox/-Dox,1.31 and 1.01 and 2.52
same,cell count,"[9]; measured here: total cells with miR-34 induction, stronger effect = lower value",7530 and 7990 and 11700
same,cell count,[9]; measured here: total cells without miR-34 induction,7390 and 8360 and 12800
same,remaining NAD,[5],10 nM (inactive)
same,luciferase signal,[6],32 AU (inactive)
same,z-score,[7],-0.125 (inactive) and -0.835 (inactive)
CC(=O)/C(=C\c1ccccc1)CC(=O)O,inhibition,[1],3.72% (inactive)
same,red/green cell ratio (normalised),[2],0.99 (inactive)
same,normalised cell number,[2]; [10],1.18
same,normalised cell number,[2]; [11],1.16
COc1cc(OC)c2c(=O)cc(-c3ccccc3)oc2c1,inhibition,[1],13.7% (inactive)
same,red/green cell ratio (normalised),[2],0.95 (inactive)
same,normalised cell number,[2]; [10],1.06
same,normalised cell number,[2]; [11],1.01
CC(=O)NC(C(=O)O)C(C)(C)SN=O (configuration not stated),inhibition,[1],3.72% (inactive)
same,red/green cell ratio (normalised),[2],1.02 (inactive)
same,normalised cell number,[2]; [10],1.04
same,normalised cell number,[2]; [11],1.06
COc1cccc(-c2cc(=O)c3cc(OC)ccc3o2)c1,inhibition,[1],-1.86% (inactive)
same,red/green cell ratio (normalised),[2],1.05 (inactive)
same,normalised cell number,[2]; [10],0.89
same,normalised cell number,[2]; [11],0.94
COc1ccc2c(=O)c(OC)c(-c3ccccc3)oc2c1,inhibition,[1],5.12% (inactive)
same,red/green cell ratio (normalised),[2],0.95 (inactive)
same,normalised cell number,[2]; [10],1.07
same,normalised cell number,[2]; [11],1.02
O=C(O)c1cc(=O)c(O)c2c(O)c(O)ccc2c1,inhibition,[1],31% (active)
same,red/green cell ratio (normalised),[2],0.86 (inactive)
same,normalised cell number,[2]; [10],1.29
same,normalised cell number,[2]; [11],1.11
CC1CC[C@@]2(OC1)O[C@H]1CC3C4CC[C@@H]5C[C@@H](O)CC[C@]5(C)C4CC[C@]3(C)[C@H]1[C@@H]2C (some centres not stated),inhibition,[1],-2.11% (inactive)
same,red/green cell ratio (normalised),[2],1.16 (inactive)
same,normalised cell number,[2]; [10],1.03
same,normalised cell number,[2]; [11],1.2
